Results on eight sequences are retold here after article PMC7862700, “An all-to-all approach to the identification of sequence-specific readers for epigenetic DNA modifications on cytosine”.

Test in all cases: DAPPL (digital affinity profiling via proximity ligation, sequencing); 10 mM Tris-HCl pH 7.5, 50 mM NaCl, 1 mM DTT, 4% glycerol, room temperature, 30 min; GST-TFs on glutathione beads, 16-mer random dsDNA library, 0.1% formaldehyde crosslink after washing; high values mean tight binding
Common to all, as to settings: protein: recombinant; tags: N-terminal GST; dsDNA, one strand shown

One assay concerns the target T1, FLI1 (Homo sapiens, UniProt Q01543 1-452).
T1 sequence: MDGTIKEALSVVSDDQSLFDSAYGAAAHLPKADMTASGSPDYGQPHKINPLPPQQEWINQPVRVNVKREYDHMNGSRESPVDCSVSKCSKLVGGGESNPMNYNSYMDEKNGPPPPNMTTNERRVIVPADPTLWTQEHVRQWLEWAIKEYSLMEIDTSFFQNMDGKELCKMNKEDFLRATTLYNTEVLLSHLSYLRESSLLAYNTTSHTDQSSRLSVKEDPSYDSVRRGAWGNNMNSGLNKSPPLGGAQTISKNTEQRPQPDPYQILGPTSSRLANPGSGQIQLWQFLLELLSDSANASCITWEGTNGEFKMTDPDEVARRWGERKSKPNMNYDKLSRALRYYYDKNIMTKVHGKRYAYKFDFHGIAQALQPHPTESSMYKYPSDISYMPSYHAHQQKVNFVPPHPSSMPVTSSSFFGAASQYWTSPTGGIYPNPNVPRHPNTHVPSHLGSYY
In outline:
(§1)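 Human transcription factors were made in yeast as GST fusions, captured on glutathione beads and barcoded with DNA. With a tag-only sample included, the pool was incubated with 200 nmole of a random double-stranded 16-mer DNA library in Tris/NaCl/DTT/glycerol buffer at room temperature for 30 min, then crosslinked with 0.1% formaldehyde after washing, ligated by proximity, amplified and sequenced. For binding signal, each hexamer's read frequency for a factor is divided by its frequency for the tag-only sample.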

A further assay has as its target T2, ELK1 (Homo sapiens, UniProt P19419 1-428).
T2 sequence: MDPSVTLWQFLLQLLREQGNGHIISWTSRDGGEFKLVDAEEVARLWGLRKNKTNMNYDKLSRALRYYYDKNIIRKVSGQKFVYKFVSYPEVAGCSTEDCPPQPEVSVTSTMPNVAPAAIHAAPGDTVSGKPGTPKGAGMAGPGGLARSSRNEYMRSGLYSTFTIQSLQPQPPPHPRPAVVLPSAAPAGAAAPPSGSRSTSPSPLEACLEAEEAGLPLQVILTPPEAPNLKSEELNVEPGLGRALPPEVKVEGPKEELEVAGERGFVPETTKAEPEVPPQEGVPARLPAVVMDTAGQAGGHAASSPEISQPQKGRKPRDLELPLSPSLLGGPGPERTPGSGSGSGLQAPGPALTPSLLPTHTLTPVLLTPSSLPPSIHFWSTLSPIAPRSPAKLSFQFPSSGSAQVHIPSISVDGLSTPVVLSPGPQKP
In outline:
as §1

A further assay deals with T3, GABPA (Homo sapiens, UniProt Q06546 1-454).
T3 sequence: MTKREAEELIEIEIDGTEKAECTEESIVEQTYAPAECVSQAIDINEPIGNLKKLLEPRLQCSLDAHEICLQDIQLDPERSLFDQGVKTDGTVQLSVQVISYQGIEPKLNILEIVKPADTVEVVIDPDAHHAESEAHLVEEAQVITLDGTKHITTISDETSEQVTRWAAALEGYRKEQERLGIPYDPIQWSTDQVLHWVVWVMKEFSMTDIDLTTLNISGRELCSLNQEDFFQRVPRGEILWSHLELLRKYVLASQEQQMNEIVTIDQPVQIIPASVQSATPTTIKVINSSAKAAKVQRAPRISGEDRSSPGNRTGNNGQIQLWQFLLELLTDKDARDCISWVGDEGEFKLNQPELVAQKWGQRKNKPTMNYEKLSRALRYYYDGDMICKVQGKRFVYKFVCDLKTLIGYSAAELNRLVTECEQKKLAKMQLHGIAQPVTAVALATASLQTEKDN
The essentials: as §1

A further assay has as its target T4, ERG (Homo sapiens, UniProt P11308 1-479).
T4 sequence: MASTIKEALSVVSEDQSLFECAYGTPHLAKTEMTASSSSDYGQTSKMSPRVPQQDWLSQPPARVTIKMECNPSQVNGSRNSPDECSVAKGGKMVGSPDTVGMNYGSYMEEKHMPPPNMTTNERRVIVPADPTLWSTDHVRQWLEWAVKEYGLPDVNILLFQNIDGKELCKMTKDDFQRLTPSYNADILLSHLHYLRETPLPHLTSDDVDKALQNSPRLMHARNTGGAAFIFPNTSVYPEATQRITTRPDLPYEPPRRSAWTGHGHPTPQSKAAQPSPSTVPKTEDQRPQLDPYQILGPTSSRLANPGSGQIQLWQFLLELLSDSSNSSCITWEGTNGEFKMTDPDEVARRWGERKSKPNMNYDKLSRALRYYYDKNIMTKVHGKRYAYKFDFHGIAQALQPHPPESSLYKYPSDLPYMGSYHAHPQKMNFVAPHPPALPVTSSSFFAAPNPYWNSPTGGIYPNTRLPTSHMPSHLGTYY
The essentials: as §1

A further assay deals with ELF1 (Homo sapiens, UniProt P32519 1-619). In outline: as §1
A further assay addresses T5, EHF (Homo sapiens, UniProt Q9NZC4 1-300).
T5 sequence: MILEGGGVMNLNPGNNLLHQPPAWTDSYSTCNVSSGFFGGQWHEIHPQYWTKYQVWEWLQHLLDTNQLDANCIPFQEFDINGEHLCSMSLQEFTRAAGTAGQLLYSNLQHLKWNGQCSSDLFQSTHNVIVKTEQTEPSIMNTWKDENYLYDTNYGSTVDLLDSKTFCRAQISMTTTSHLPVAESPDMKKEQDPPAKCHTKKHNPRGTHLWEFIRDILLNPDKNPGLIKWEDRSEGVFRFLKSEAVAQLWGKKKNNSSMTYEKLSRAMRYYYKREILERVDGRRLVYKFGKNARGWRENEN
In outline:
as §1

The target in the next assay is SPI1 (Homo sapiens, UniProt P17947 1-270). The essentials:
as §1

The target in another assay is SPIB (Homo sapiens, UniProt Q01892 1-262). In outline:
as §1

For another assay, the target named is T6, ELK3 (Homo sapiens, UniProt P41970 1-407).
T6 sequence: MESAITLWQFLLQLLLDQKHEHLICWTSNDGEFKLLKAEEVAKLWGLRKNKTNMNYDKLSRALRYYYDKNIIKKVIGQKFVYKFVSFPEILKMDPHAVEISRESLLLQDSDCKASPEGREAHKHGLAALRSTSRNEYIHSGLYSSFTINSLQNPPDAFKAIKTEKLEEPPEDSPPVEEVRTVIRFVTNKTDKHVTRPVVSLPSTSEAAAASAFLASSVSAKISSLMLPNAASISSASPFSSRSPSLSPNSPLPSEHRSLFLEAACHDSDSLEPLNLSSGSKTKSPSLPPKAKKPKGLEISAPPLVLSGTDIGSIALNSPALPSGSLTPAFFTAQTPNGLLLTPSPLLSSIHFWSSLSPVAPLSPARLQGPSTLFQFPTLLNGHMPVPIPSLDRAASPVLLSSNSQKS
The essentials: as §1

Chain of ELF1 (P32519 whole entry): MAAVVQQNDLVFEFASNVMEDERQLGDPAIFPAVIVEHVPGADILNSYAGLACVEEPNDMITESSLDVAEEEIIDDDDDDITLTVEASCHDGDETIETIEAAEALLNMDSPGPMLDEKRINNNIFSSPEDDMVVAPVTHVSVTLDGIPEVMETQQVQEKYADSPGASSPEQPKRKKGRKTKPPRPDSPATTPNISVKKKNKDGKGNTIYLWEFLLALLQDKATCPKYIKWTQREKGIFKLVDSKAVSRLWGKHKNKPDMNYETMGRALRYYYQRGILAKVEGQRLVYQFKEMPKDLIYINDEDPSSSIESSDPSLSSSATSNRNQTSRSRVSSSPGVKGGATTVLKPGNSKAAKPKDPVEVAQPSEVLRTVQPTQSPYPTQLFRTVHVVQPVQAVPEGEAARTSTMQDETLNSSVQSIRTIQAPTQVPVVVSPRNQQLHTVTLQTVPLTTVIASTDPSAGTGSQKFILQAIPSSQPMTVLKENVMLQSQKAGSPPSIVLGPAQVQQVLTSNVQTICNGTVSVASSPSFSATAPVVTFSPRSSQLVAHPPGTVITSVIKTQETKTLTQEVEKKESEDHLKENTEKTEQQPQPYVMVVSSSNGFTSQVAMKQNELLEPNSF
Chain of SPIB (Q01892 whole entry): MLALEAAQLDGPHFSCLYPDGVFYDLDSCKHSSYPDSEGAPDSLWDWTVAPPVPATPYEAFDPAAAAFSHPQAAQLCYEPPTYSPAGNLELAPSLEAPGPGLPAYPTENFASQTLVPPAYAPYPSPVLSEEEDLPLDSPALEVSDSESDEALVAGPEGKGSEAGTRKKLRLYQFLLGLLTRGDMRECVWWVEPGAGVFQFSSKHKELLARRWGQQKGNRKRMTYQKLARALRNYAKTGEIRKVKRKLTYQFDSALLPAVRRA

With TTTATT, the binding signal with FLI1 was 1.36 fold enrichment (6-mer frequency, TF over GST control); in the assay with ELK1 it was 1.25 fold enrichment (6-mer frequency, TF over GST control); in the assay with GABPA, 1.24 fold enrichment (6-mer frequency, TF over GST control); in the assay with ERG it was 1.26 fold enrichment (6-mer frequency, TF over GST control); with ELF1, 1.19 fold enrichment (6-mer frequency, TF over GST control); with EHF, 1.31 fold enrichment (6-mer frequency, TF over GST control). Moreover, the binding signal with SPI1 is 1.25 fold enrichment (6-mer frequency, TF over GST control); with SPIB, 1.32 fold enrichment (6-mer frequency, TF over GST control); in the assay with ELK3, 1.31 fold enrichment (6-mer frequency, TF over GST control).
With TATCTG, the binding signal with FLI1 is 1.3 fold enrichment (6-mer frequency, TF over GST control); with ELK1, 1.12 fold enrichment (6-mer frequency, TF over GST control); with GABPA, 1.21 fold enrichment (6-mer frequency, TF over GST control); with ERG, 1.25 fold enrichment (6-mer frequency, TF over GST control); in the assay with ELF1, 1.26 fold enrichment (6-mer frequency, TF over GST control); with EHF, 1.16 fold enrichment (6-mer frequency, TF over GST control). Besides, the binding signal with SPI1 is 1.21 fold enrichment (6-mer frequency, TF over GST control); in the assay with SPIB, 1.16 fold enrichment (6-mer frequency, TF over GST control); with ELK3 it was 1.21 fold enrichment (6-mer frequency, TF over GST control).
As for TCAAAT, the binding signal in the assay with FLI1 was 1.04 fold enrichment (6-mer frequency, TF over GST control); with ELK1, 1.05 fold enrichment (6-mer frequency, TF over GST control); in the assay with GABPA, 1.14 fold enrichment (6-mer frequency, TF over GST control); in the assay with ERG, 1.06 fold enrichment (6-mer frequency, TF over GST control); in the assay with ELF1, 1.15 fold enrichment (6-mer frequency, TF over GST control); with EHF, 1.07 fold enrichment (6-mer frequency, TF over GST control). Also, the binding signal with SPI1 is 1.11 fold enrichment (6-mer frequency, TF over GST control); with SPIB it was 1.05 fold enrichment (6-mer frequency, TF over GST control); with ELK3, 1.03 fold enrichment (6-mer frequency, TF over GST control).
For the sequence CTATTA, the binding signal with FLI1 is 1.18 fold enrichment (6-mer frequency, TF over GST control); in the assay with ELK1, 1.05 fold enrichment (6-mer frequency, TF over GST control); with GABPA, 1.06 fold enrichment (6-mer frequency, TF over GST control); with ERG it was 1.07 fold enrichment (6-mer frequency, TF over GST control); with ELF1 it was 1.09 fold enrichment (6-mer frequency, TF over GST control); with EHF, 1.12 fold enrichment (6-mer frequency, TF over GST control). In addition, the binding signal is 1.1 fold enrichment (6-mer frequency, TF over GST control) with SPI1; 1.13 fold enrichment (6-mer frequency, TF over GST control) with SPIB; 1.04 fold enrichment (6-mer frequency, TF over GST control) with ELK3.
Turning to ATCCCG, the binding signal in the assay with FLI1 is 1.5 fold enrichment (6-mer frequency, TF over GST control); with ELK1, 1.36 fold enrichment (6-mer frequency, TF over GST control); with GABPA, 1.47 fold enrichment (6-mer frequency, TF over GST control); with ERG it was 1.44 fold enrichment (6-mer frequency, TF over GST control); in the assay with ELF1 it was 1.42 fold enrichment (6-mer frequency, TF over GST control); with EHF it was 1.39 fold enrichment (6-mer frequency, TF over GST control). Further, the binding signal was 1.32 fold enrichment (6-mer frequency, TF over GST control) with SPI1; 1.39 fold enrichment (6-mer frequency, TF over GST control) with SPIB; 1.34 fold enrichment (6-mer frequency, TF over GST control) with ELK3.
Take TTAGGT: the binding signal with FLI1 was 1.11 fold enrichment (6-mer frequency, TF over GST control); with ELK1, 1.12 fold enrichment (6-mer frequency, TF over GST control); with GABPA, 1.2 fold enrichment (6-mer frequency, TF over GST control); with ERG, 1.08 fold enrichment (6-mer frequency, TF over GST control); in the assay with ELF1 it was 1.03 fold enrichment (6-mer frequency, TF over GST control); in the assay with EHF, 1.1 fold enrichment (6-mer frequency, TF over GST control). For the same sequence, the binding signal is 1.02 fold enrichment (6-mer frequency, TF over GST control) in the assay with SPI1; 1.12 fold enrichment (6-mer frequency, TF over GST control) with SPIB; 1.17 fold enrichment (6-mer frequency, TF over GST control) with ELK3.
Turning to ACAACA, the binding signal with FLI1 is 1.22 fold enrichment (6-mer frequency, TF over GST control); with ELK1, 1.24 fold enrichment (6-mer frequency, TF over GST control); with GABPA it was 1.23 fold enrichment (6-mer frequency, TF over GST control); with ERG, 1.2 fold enrichment (6-mer frequency, TF over GST control); with ELF1, 1.29 fold enrichment (6-mer frequency, TF over GST control); in the assay with EHF, 1.24 fold enrichment (6-mer frequency, TF over GST control). The binding signal with SPI1 is 1.18 fold enrichment (6-mer frequency, TF over GST control); in the assay with SPIB, 1.19 fold enrichment (6-mer frequency, TF over GST control); in the assay with ELK3, 1.19 fold enrichment (6-mer frequency, TF over GST control).
On to CCGACG, for which the binding signal with FLI1 is 1.27 fold enrichment (6-mer frequency, TF over GST control); with ELK1 it was 1.15 fold enrichment (6-mer frequency, TF over GST control); with GABPA, 1.27 fold enrichment (6-mer frequency, TF over GST control); with ERG it was 1.2 fold enrichment (6-mer frequency, TF over GST control); with ELF1, 1.28 fold enrichment (6-mer frequency, TF over GST control); in the assay with EHF it was 1.17 fold enrichment (6-mer frequency, TF over GST control). Also, the binding signal was 1.22 fold enrichment (6-mer frequency, TF over GST control) in the assay with SPI1; 1.32 fold enrichment (6-mer frequency, TF over GST control) with SPIB; 1.2 fold enrichment (6-mer frequency, TF over GST control) in the assay with ELK3.
